The campaign covered roughly 340,000 compounds. About 8,500 (2.5%) were called active.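 The calls were made as follows: active = melting temperature shift of at least 10% of the positive control shift, at one fixed dose; inactive = the rest.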 What follows is part of a selection rich in actives, with near analogues and random picks from the rest.

The test has as its system Glutamate receptor ionotropic, NMDA 3A (GRIN3A) ligand-binding domain. Description: NR3A LBD thermal stabilization by compounds – biophysical, differential scanning fluorimetry, uHTS, primary screen (AID 1259313). As to conditions: at 25 µM, active compounds read high, 0% = protein alone, 100% = glycine-bound protein. (In general: In DSF a fluorescence change marks the thermal transition of the protein.)
Turning to `NC(=O)c1oc2ccccc2c1NC(=O)Cc1ccccc1`, the Tm shift relative to glycine control was -1.3% (inactive).

Regarding `Cn1cc(S(=O)(=O)NC(c2ccccc2)c2ccccc2)c(=O)n(C)c1=O`, the Tm shift relative to glycine control was -0.16% (inactive). Regarding `O=C1N=C(N2CCc3ccccc3C2)S/C1=C\c1ccc(O)cc1`, the Tm shift relative to glycine control is -10.4% (inactive). Regarding `Cc1ccc(C)c(NC(=O)C2CCCN2C(=O)OC(C)(C)C)c1` (configuration not stated), the Tm shift relative to glycine control is 4.23% (inactive). For `C=CCn1c(C23CC4CC(CC(C4)C2)C3)n[nH]c1=S`, the Tm shift relative to glycine control is 0.44% (inactive). On to `COc1ccc(NC(=O)Nc2ccc3nc(C)c(C)nc3c2)cc1`, for which the Tm shift relative to glycine control is 19% (active). For `CSC(=S)N/N=C/c1c[nH]c2ccccc12`, the Tm shift relative to glycine control is 30.1% (active). In the case of `S=C(Nc1cccc(Cl)c1)Nc1ccc2cn[nH]c2c1`, the Tm shift relative to glycine control is 13% (active). Take `Cc1cc(NCc2ccco2)n2c(nc3ccccc32)c1C#N`: the Tm shift relative to glycine control is 19.7% (active).

Take `CC(=O)Nc1cccc(Nc2nc(-c3cccs3)nc3ccccc23)c1`: the Tm shift relative to glycine control was 1.63% (inactive).

Consider `Cc1cc(C)c(-c2csc(NC(=O)CCCc3nc4ccccc4c(=O)[nH]3)n2)c(C)c1`, for which the Tm shift relative to glycine control is -5.38% (inactive). The result for `O=C(N/N=C/c1sc(N2CCCCC2)nc1-c1cccs1)c1cccnc1` reads -0.4% (inactive).

Turning to `Cc1ccsc1C1C(C#N)=C(N)OC2=C1C(=O)CC(C)(C)C2` (configuration not stated), the Tm shift relative to glycine control was -2.21% (inactive). Turning to `O=C(OCC(=O)N1CCc2ccccc21)c1ccc([N+](=O)[O-])cc1`, the Tm shift relative to glycine control was 1% (inactive).

For `COc1ccc(S(=O)(=O)N2CCCCC2)cc1NC(=O)c1cc([N+](=O)[O-])ccc1N1CCOCC1`, the Tm shift relative to glycine control was -1.87% (inactive). To `Cc1ccccc1N1CC(C(=O)Nc2ccc(S(=O)(=O)N3CCCC3)cc2)CC1=O` (configuration not stated) belongs -1.31% (inactive); to `CC(C)c1ccc(Nc2nnc(SCC(=O)c3nnc(-c4ccccc4)o3)s2)cc1`, 19.9% (active); to `Cc1ccc(S(=O)(=O)N2CC(O)C[C@H]2C(=O)OCC(=O)Nc2ccc(N3CCOCC3)cc2)cc1C` (some centres not stated), 1.27% (inactive). Take `CC(=O)NC(=S)Nc1ccc(NC(=O)c2cccnc2)cc1`: the Tm shift relative to glycine control was 2.02% (inactive). With `CN(NS(=O)(=O)c1cccs1)c1ncc(C(F)(F)F)cc1Cl`, the Tm shift relative to glycine control is -0.95% (inactive). In the case of `COC(=O)Cn1cnc2scc(-c3ccc(C)c(C)c3)c2c1=O`, the Tm shift relative to glycine control is 0% (inactive). Turning to `CCOC(=O)CCc1c(C)c2ccc(OCc3nn[nH]n3)c(C)c2oc1=O`, the Tm shift relative to glycine control is -2.57% (inactive). For the compound `O=C(CCN1C(=O)C2CCCCC2C1=O)Nc1ccc(OC(F)F)cc1` (configuration not stated), the Tm shift relative to glycine control is 2.89% (inactive). Take `C/C(=N\NS(=O)(=O)c1ccc(Cl)cc1)c1ccc(NC(=O)c2ccco2)cc1`: the Tm shift relative to glycine control is -5.45% (inactive). For the compound `CCOC(=O)N1CCN(C(=O)CSc2nnc(-c3c[nH]c4ccccc34)n2CCOC)CC1`, the Tm shift relative to glycine control was 0.55% (inactive).

`O=C(CNC(=O)Cc1ccccc1)N=Nc1c(O)[nH]c2ccc(Br)cc12`: the Tm shift relative to glycine control was -9.04% (inactive). Turning to `CCCCn1c(N)c(N(CC(C)C)C(=O)CN(C)S(=O)(=O)c2ccc(F)cc2)c(=O)[nH]c1=O`, the Tm shift relative to glycine control was -1.73% (inactive). The result for `C=C(C)COc1ccc(-c2nc(N)ncc2-c2ccccc2OC)c(O)c1` reads -3.37% (inactive); that for `C=CCOc1ccc(/C=C2\SC(=S)N(CCC(=O)O)C2=O)cc1`, 1.33% (inactive); that for `CCCC(=O)Nc1cccc(NC(=S)NC(=O)C(C)Oc2ccc(Cl)cc2Cl)c1` (configuration not stated), 16% (active).

Consider `COc1cc(NC(=O)Nc2ccc(C)cc2)cc([N+](=O)[O-])c1`, for which the Tm shift relative to glycine control was 32.9% (active). Turning to `C[C@H](OC(=O)n1ccnc1)[C@@H]1O[C@@]2(C)CCC[C@@H]1O2`, the Tm shift relative to glycine control was -0.49% (inactive). With `CCN(CC(=O)Nc1cc(Cl)ccc1C)C(=O)CN1C(=O)NC2(CCCC2)C1=O`, the Tm shift relative to glycine control was 0.97% (inactive). With `COc1ccc2c(c1)C(SCC(=O)NCc1ccccc1)CC(C)(C)O2` (configuration not stated), the Tm shift relative to glycine control was -0.16% (inactive). In the case of `CCNS(=O)(=O)c1ccc(NC(=O)Nc2cccc(OC)c2)cc1`, the Tm shift relative to glycine control was 29.6% (active). In the case of `COC(=O)C1=C(C)N(C)C(C)=C(C(=O)OC)C1c1cccc(Br)c1`, the Tm shift relative to glycine control is 10.9% (active). As to `COc1ccc(CN2CC(C(=O)NCCc3ccc(Cl)cc3)CC2=O)cc1` (configuration not stated), the Tm shift relative to glycine control was -2.13% (inactive). For `COc1cc(C2c3cc4c(cc3C(O)C3COC(=O)C23)OCO4)cc(OC)c1OC` (configuration not stated), the Tm shift relative to glycine control is 0.33% (inactive). The result for `Cc1cc(C)cc(OCC(=O)NNC(=O)c2cc3ccccc3oc2=O)c1` reads 2.22% (inactive); that for `Cc1c(NC(=S)NC(=O)CCc2ccccc2)c(=O)n(-c2ccccc2)n1C`, -3.07% (inactive); that for `Cc1cccc(NC(=O)c2ccc3ccccc3n2)n1`, -0.88% (inactive). For `CC(C)(C)n1nc2c(c1NC(=O)c1ccc(S(=O)(=O)N3CCCC3)cc1)CS(=O)C2` (configuration not stated), the Tm shift relative to glycine control is 0.18% (inactive). The result for `O=C(COc1ccc(-n2cnnn2)cc1)Nc1ccccc1Cl` reads -3.66% (inactive). For `O=C(Nc1cc(S(=O)(=O)N2CCOCC2)ccc1Cl)c1cc(=O)c2ccccc2o1`, the Tm shift relative to glycine control was 0.31% (inactive).

`Cc1ccc(N(C(=O)C(F)(F)F)C(C(=O)NC2CCCCC2)c2ccncc2)cc1C` (configuration not stated): the Tm shift relative to glycine control is -1.17% (inactive). Regarding `O=C(Nc1ccc(-c2csc(Nc3cccc(C(F)(F)F)c3)n2)cc1)c1cccc(C(F)(F)F)c1`, the Tm shift relative to glycine control is 25.4% (active). In the case of `N#Cc1cccc(CSc2nnc(CCCO)n2-c2ccccc2)c1`, the Tm shift relative to glycine control is -2.26% (inactive). For `O=c1cc(-c2ccccc2)[nH]c2cc(F)ccc12`, the Tm shift relative to glycine control was -1.79% (inactive). Regarding `CCOC(=O)C(C)Sc1nc2ccccc2c(=O)n1CC1CCCCC1` (configuration not stated), the Tm shift relative to glycine control was 15.7% (active). `C/C(=C/C(=O)N1CCN(C)CC1)C(=O)O`: the Tm shift relative to glycine control is -0.35% (inactive). As to `COc1cc(/C=N/NC(=O)Nc2ccccc2)ccc1OCCOc1ccccc1C`, the Tm shift relative to glycine control was -1.19% (inactive). For `COc1ccc(C(=O)C2CCCN(Cc3cccn3-c3ccccn3)C2)c(C)c1` (configuration not stated), the Tm shift relative to glycine control was 0% (inactive). For the compound `O=C(N/N=C/c1c[nH]c2ccccc12)c1ccccc1O`, the Tm shift relative to glycine control was 37% (active). Turning to `C[C@H](NC(=O)C1CC(=O)N(c2ccc3c(c2)OCCO3)C1)C(=O)N1CCC(C(=O)O)CC1` (some centres not stated), the Tm shift relative to glycine control is -0.91% (inactive). To `COc1ccc(NC(=S)N2CCc3cc(OC)c(OC)cc3C2)cc1` belongs -0.36% (inactive); to `Cc1ccc(-c2cn3cc([N+](=O)[O-])ccc3n2)cc1`, 0.72% (inactive); to `O=C(Cn1cc(C(=O)c2cccs2)c2ccccc21)NCc1cccs1`, -6.3% (inactive). `Cc1cccc(OCCC(=O)OCc2csc(CC(=O)Nc3ccccc3C)n2)c1`: the Tm shift relative to glycine control was -1.22% (inactive).

Take `CCOC(=O)CN(C)S(=O)(=O)c1ccc(-c2cc(C(=O)OC)sc2C(F)(F)F)cc1`: the Tm shift relative to glycine control is -0.21% (inactive). To `O=C(O)C1CCCCC1C(=O)N1CCN(S(=O)(=O)c2ccc(F)cc2)CC1` (configuration not stated) belongs 14.4% (active); to `Brc1ccccc1CN1CCC(Cc2ccccc2)CC1`, 0.68% (inactive). Consider `Cc1ccc(Nc2nc(N)nc(CN3CCN(Cc4ccccc4)CC3)n2)cc1Cl`, for which the Tm shift relative to glycine control was -0.21% (inactive). The result for `COc1cc(NC(=O)c2[nH]cnc2C(N)=O)cc(C(=O)Nc2cccc(C(F)(F)F)c2)c1` reads 14.8% (active); that for `CCOc1cc2[nH]c(=S)n(Cc3ccc(C(=O)NCCOC)cc3)c(=O)c2cc1OCC`, -2.12% (inactive). As for `CCn1c(=S)sc2c(=O)n(CC(=O)Nc3ccc(OC)cc3)c(C)nc21`, the Tm shift relative to glycine control is -1.05% (inactive).

For `O=C(c1ccc(F)cc1)c1c[nH]c(C(=O)NCc2cccnc2)c1`, the Tm shift relative to glycine control was -1.06% (inactive). Regarding `COc1ccc2[nH]c3c(c2c1)CCN1C(=O)C(CC(=O)NCCCN(C)C)C[C@H](C(=O)N2CCOCC2)[C@@]31CCC1CCCC1` (some centres not stated), the Tm shift relative to glycine control was 0.34% (inactive).

Take `COc1ccc2nc(Nc3nc4ccc(NC(C)=O)cc4s3)sc2c1`: the Tm shift relative to glycine control is 25.2% (active). `O=c1ccn(Cc2ccccc2Cl)cc1`: the Tm shift relative to glycine control was 0.42% (inactive). `CC(C)(C)C(=O)COC(=O)c1cc(S(=O)(=O)N2CCCCC2)ccc1N1CCOCC1`: the Tm shift relative to glycine control was -1.85% (inactive). On to `Cc1nc(N)nc(SCc2ccc([N+](=O)[O-])cc2)c1N`, for which the Tm shift relative to glycine control is 1.88% (inactive).

Take `COc1ccc(Br)cc1/C=N/Nc1ccc(Cl)c(C(=O)O)c1`: the Tm shift relative to glycine control is -7.4% (inactive). In the case of `COc1ccc(Br)cc1CN(C)CC(=O)Nc1cc(Cl)cc(Cl)c1`, the Tm shift relative to glycine control was -14.8% (inactive). With `O=C(NCCOc1ccccc1Cl)C(=O)Nc1ccccc1`, the Tm shift relative to glycine control was -4.63% (inactive).

For the compound `Cc1c(C=O)c2ccccc2n1CCOc1ccccc1`, the Tm shift relative to glycine control was -1.12% (inactive). Regarding `COCCNC(=O)Nc1ccc2nc(-c3ccco3)c(-c3ccco3)nc2c1`, the Tm shift relative to glycine control was -1.95% (inactive). In the case of `CC1CC1C(=O)OCC(=O)c1c(N)n(C)c(=O)n(C)c1=O` (configuration not stated), the Tm shift relative to glycine control is -0.75% (inactive). As to `N#CC1=C(N)Oc2cc(O)ccc2C1C1CCCCC1` (configuration not stated), the Tm shift relative to glycine control is 12% (active).

Turning to `CCCCNC(=O)CSc1nc2ccc(NC(=O)CSc3nnc(N)s3)cc2s1`, the Tm shift relative to glycine control was 1.91% (inactive). In the case of `O=C(CN1C2CCC1CC(NC(=O)C1CC1)C2)NCc1ccccc1` (configuration not stated), the Tm shift relative to glycine control is -0.34% (inactive). `COc1cccc(NC(=O)C(Sc2nc3ccccc3c(=O)n2CC(C)C)c2ccccc2)c1` (configuration not stated): the Tm shift relative to glycine control is 5.55% (inactive). As to `COc1ccc(NC(C(=O)Nc2cccc(C(C)=O)c2)c2ccccc2)cc1` (configuration not stated), the Tm shift relative to glycine control was -15.9% (inactive). As for `Cc1cc(Cl)c(S(=O)(=O)N(C)C)cc1OCC(N)=O`, the Tm shift relative to glycine control was 10.2% (active). To `CSc1cccc(NC(=O)CSc2ccccc2)c1` belongs -11.8% (inactive). For the compound `COc1ccccc1NC(=O)COC(=O)COc1ccccc1F`, the Tm shift relative to glycine control was 0.17% (inactive). The result for `Fc1ccc(OCc2nn3c(Cn4nnc5ccccc54)nnc3s2)cc1` reads 2.39% (inactive).

For the compound `COc1ccc([N+](=O)[O-])cc1N(CC(O)CN(CC(C)C)CC(C)C)S(=O)(=O)c1ccc(C)cc1` (configuration not stated), the Tm shift relative to glycine control is -2.17% (inactive). As to `CCCN(CCC)S(=O)(=O)c1cc2c(cc1Br)CCN2C(=O)CC`, the Tm shift relative to glycine control was -0.99% (inactive).

As to `Cc1cccc(Nc2nc3c(S(=O)(=O)c4ccccc4)nnn3c3ccccc23)c1C`, the Tm shift relative to glycine control was 1.31% (inactive). As to `CS(=O)(=O)c1sc(C(=O)NC(=S)Nc2ccc(OC(F)(F)F)cc2)c2c1C=CCC2`, the Tm shift relative to glycine control is 11.4% (active).

With `Cc1ccc(NC(=O)c2cccs2)cc1S(=O)(=O)N(C)C`, the Tm shift relative to glycine control is -5.63% (inactive). The result for `COc1ccc(CCNC(=O)C(=O)Nc2ccc3nc4n(c(=O)c3c2)CCCCC4)cc1OC` reads -0.47% (inactive).
